Bioassay records as filed in PubChem.
Sampled rows, rich in hits. Any-hit rate of the full collection: about 1.2%.
GSH fluor = GSH bead compound fluorescence profile. GSH beads flow cytometry, compound fluorescence 488/530 nm; hits give high values. fluorescence (KMESF) at 10 µM. hit rate 0.25% among 190,000. AID 1776; in the data active = fluorescence above about 89;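 also: glutathione beads carrying GST-tagged Bcl family fusion proteins plus one bare bead set; values are compound well signal with DMSO vehicle wells as background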
RGS8-Gao = regulators of human RGS8-Galphao interaction; AID 1423; response (percent of control binding), % at 10 µM; multiplexed bead flow cytometry, RGS8-Galphao binding; actives lie on both sides; hit rate 0.34% among 220,000; P09471; in the data active = response below about 60% or above about 140%; inactive = in between;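 also: Galphao activated as the GDP aluminium fluoride complex binding bead-coupled RGS8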
Target sequence (P09471 whole entry, looked up): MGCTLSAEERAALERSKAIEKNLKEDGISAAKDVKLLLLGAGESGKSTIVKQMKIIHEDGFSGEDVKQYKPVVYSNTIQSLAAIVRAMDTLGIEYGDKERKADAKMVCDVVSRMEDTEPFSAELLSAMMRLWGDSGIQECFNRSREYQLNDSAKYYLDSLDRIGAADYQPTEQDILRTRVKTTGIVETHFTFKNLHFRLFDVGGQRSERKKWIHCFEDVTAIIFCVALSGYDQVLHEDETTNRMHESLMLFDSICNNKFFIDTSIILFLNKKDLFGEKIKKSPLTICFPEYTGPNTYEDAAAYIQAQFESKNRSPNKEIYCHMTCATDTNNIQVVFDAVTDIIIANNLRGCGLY
Avidin bead fluor = avidin bead compound fluorescence profile; Avidin beads, compound fluorescence 488/530 nm, flow cytometry; hits give high values; fluorescence (KMESF) at 10 µM; hit rate 0.38% among 220,000; in the data active = fluorescence above about 47
RGS4-Gao reg = human RGS4-Galphao interaction regulation; P09471; Multiplexed bead flow cytometry, RGS4-Galphao binding; actives lie on both sides; binding response (% of control), % at 10 µM; hit rate 0.33% among 220,000; AID 1415; in the data active = binding response below about 49% or above about 150%; inactive = in between;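 also: fluorescent Galphao activated with aluminum fluoride binding bead-coupled RGS4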
RGS16-Gao = modulates binding between human RGS16 and Galphao; binding response (% of control), % at 10 µM; bead-based flow cytometry RGS16-Galphao binding, fluorescence; actives lie on both sides; O15492+P09471; hit rate 0.38% among 220,000; call rule not given here;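 also: Galphao activated by GDP with aluminum fluoride before binding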
Target sequence (O15492 whole entry, looked up): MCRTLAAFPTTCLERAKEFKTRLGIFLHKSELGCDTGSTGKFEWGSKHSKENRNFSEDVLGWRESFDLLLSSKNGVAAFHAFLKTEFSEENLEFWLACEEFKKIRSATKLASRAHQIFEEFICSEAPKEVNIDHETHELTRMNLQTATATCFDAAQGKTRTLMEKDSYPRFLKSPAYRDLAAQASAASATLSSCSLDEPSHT
Target sequence (P09471 whole entry, looked up): as the sequence (P09471 whole entry, looked up) above
RGS7-Gao reg = regulators of human RGS7-Galphao interaction | Multiplexed bead flow cytometry, RGS7-Galphao binding; actives lie on both sides | binding response (% of control), % at 10 µM | hit rate 0.35% among 220,000 | AID 1439; in the data active = binding response below about 49% or above about 150%; inconclusive = no clear call, values can overlap the other calls; inactive = in between;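 also: fluorescent Galphao held in activated GDP-AlF4 state binding bead-coupled RGS7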
An asterisk follows results filed as active; [ ] = remark or other dose.

COc1ccc(S(=O)(=O)Nc2nc3ccccc3s2)cc1 was read as GSH fluor 11, RGS8-Gao 98, Avidin bead fluor 42, RGS4-Gao reg 100, RGS16-Gao 102 and RGS7-Gao reg 99.
For CCc1nc(SCC(=O)c2ccccc2)c2ccccc2n1 the results were GSH fluor 12, RGS8-Gao 102, Avidin bead fluor 9, RGS4-Gao reg 100, RGS16-Gao 100 and RGS7-Gao reg 100.
CCOC(=O)/C(C#N)=C/Nc1cc(OC)ccc1OC was read as GSH fluor 9, RGS8-Gao 106, Avidin bead fluor 4, RGS4-Gao reg 103, RGS16-Gao 120 and RGS7-Gao reg 107.
`O=C(O)CSc1ncnc2sc(-c3ccccc3)cc12` gave GSH fluor 17, RGS8-Gao 97, Avidin bead fluor 8, RGS4-Gao reg 96, RGS16-Gao 98 and RGS7-Gao reg 94.
For CC1(C)CC(NC(=S)Nc2ccc([N+](=O)[O-])cc2)CC(C)(C)N1 the results were GSH fluor 10, RGS8-Gao 100, Avidin bead fluor 10, RGS4-Gao reg 102, RGS16-Gao 100 and RGS7-Gao reg 97.
`CC(=O)NC1(C(F)(F)F)NC(=O)N(CC(C)C)C1=O` (stereo unspecified) gave GSH fluor 16, RGS8-Gao 99, Avidin bead fluor 53*, RGS4-Gao reg 101, RGS16-Gao 100 and RGS7-Gao reg 109.
CC(=O)Nc1cccc(OCCCNC(=O)C2CCC2)c1 was read as RGS8-Gao 103, Avidin bead fluor 4, RGS4-Gao reg 106, RGS16-Gao 102 and RGS7-Gao reg inconclusive.
`COc1ccccc1NC(=O)Nn1cnnc1` gave GSH fluor 242*, RGS8-Gao 95, Avidin bead fluor 4, RGS4-Gao reg 93, RGS16-Gao 73 and RGS7-Gao reg 91.
For CC1(C)Cc2c(sc(NC(=O)/C=C/C(=O)O)c2C#N)CO1 the results were RGS8-Gao 102, Avidin bead fluor 4, RGS4-Gao reg 102, RGS16-Gao 103 and RGS7-Gao reg inconclusive.
For S=C(NCc1ccc2[nH]c3c(c2c1)CCCC3)Nc1ccccc1 the results were GSH fluor 17, RGS8-Gao 70, Avidin bead fluor 3, RGS4-Gao reg 49*, RGS16-Gao 55 and RGS7-Gao reg 50.
CCCCn1c(CN2CCN(C)CC2)nc2ccccc21 was read as GSH fluor 25, RGS8-Gao 100, Avidin bead fluor 10, RGS4-Gao reg 101, RGS16-Gao 99 and RGS7-Gao reg 99.
For O=C1c2ccccc2C(=O)N1CCCCN(C(=O)c1ccc([N+](=O)[O-])cc1)c1ccc(Cl)cc1 the results were GSH fluor 25, RGS8-Gao 98, Avidin bead fluor 11, RGS4-Gao reg 93, RGS16-Gao 92 and RGS7-Gao reg 94.
Screening COc1ccc(NC(=S)N(CCN(C)C)C(C)c2ccco2)cc1Cl (stereo unspecified) returned GSH fluor 152*, RGS8-Gao 104, Avidin bead fluor 28, RGS4-Gao reg 111, RGS16-Gao 121 and RGS7-Gao reg 113.
For O=C(COC(=O)c1cccc(S(=O)(=O)N2CCc3ccccc3C2)c1)NCc1ccco1 the results were GSH fluor 256*, RGS8-Gao 93, Avidin bead fluor 5, RGS4-Gao reg 83, RGS16-Gao 57 and RGS7-Gao reg 89.
Screening C=CCNC(=S)/C(=C(/[O-])c1ccccc1Br)[n+]1ccccc1 returned GSH fluor 17, RGS8-Gao 89, Avidin bead fluor 16, RGS4-Gao reg 83, RGS16-Gao 51 and RGS7-Gao reg 89.
Screening O=C(/C=C/c1cc([N+](=O)[O-])ccc1OC(F)F)NCc1ccc(Cl)cc1 returned GSH fluor 264*, RGS8-Gao 106, Avidin bead fluor 8, RGS4-Gao reg 107, RGS16-Gao 114 and RGS7-Gao reg 104.
Cc1nnc(NC2=NCCC2)o1 was read as GSH fluor 20, RGS8-Gao 100, Avidin bead fluor 95*, RGS4-Gao reg 105, RGS16-Gao 101 and RGS7-Gao reg 129.
Cc1cc(NC(=O)CSc2ncnc3c2cnn3-c2cccc(Cl)c2)no1 was read as GSH fluor 14, RGS8-Gao 98, Avidin bead fluor 13, RGS4-Gao reg 95, RGS16-Gao 97 and RGS7-Gao reg 97.
For CC(C)N(Cc1ccccc1)C(=O)Cn1c(=O)cnc2ccccc21 the results were RGS8-Gao 97, Avidin bead fluor 49*, RGS4-Gao reg 114, RGS16-Gao 95 and RGS7-Gao reg inconclusive.
Screening Cc1cc(=O)[nH]c(SCC(=O)Nc2cccc3ccccc23)c1C#N returned GSH fluor 29, RGS8-Gao 115, Avidin bead fluor 132*, RGS4-Gao reg 224*[activator], RGS16-Gao 219*[activator] and RGS7-Gao reg 184*[activator].
For CCCCn1cnc2cc(C)c(C)cc21 the results were GSH fluor 17, RGS8-Gao 103, Avidin bead fluor 9, RGS4-Gao reg 100, RGS16-Gao 99 and RGS7-Gao reg inconclusive.
Screening COc1ccc(N(C(=O)Cn2nnc3ccccc32)C(C(=O)NCc2ccco2)c2ccc(C)o2)cc1 (stereo unspecified) returned GSH fluor 252*, RGS8-Gao 100, Avidin bead fluor 6, RGS4-Gao reg 99, RGS16-Gao 85 and RGS7-Gao reg 102.
For O=C(NC1CCS(=O)(=O)C1)C1C2CC3CC(C2)CC1C3 (stereo unspecified) the results were GSH fluor 59, RGS8-Gao 101, Avidin bead fluor 55*, RGS4-Gao reg 102, RGS16-Gao 101 and RGS7-Gao reg 119.
Screening CC1Oc2ccccc2N(CC(=O)NCc2ccccc2)C1=O (stereo unspecified) returned GSH fluor 24, RGS8-Gao 103, Avidin bead fluor 11, RGS4-Gao reg 100, RGS16-Gao 104 and RGS7-Gao reg 104.
CC(C)C1Cc2c(sc3c2c(=O)n(-c2ccccc2)c2n[nH]c(=S)n32)CO1 (stereo unspecified) was read as RGS8-Gao 100, Avidin bead fluor 6, RGS4-Gao reg 99, RGS16-Gao 100 and RGS7-Gao reg inconclusive.
For O=C1N(CN2CCC3(CC2)OCCO3)c2ccccc2C12OCCCO2 the results were GSH fluor 9, RGS8-Gao 99, Avidin bead fluor 21, RGS4-Gao reg 95, RGS16-Gao 104 and RGS7-Gao reg 100.
Screening Nc1c(C(=O)NCc2ccco2)sc2nc(N3CCOCC3)c3c(c12)CCCC3 returned GSH fluor 9, RGS8-Gao 99, Avidin bead fluor 62*, RGS4-Gao reg 104, RGS16-Gao 105 and RGS7-Gao reg 114.
CC(C)CC(NC(=O)C(COCc1ccccc1)NC(=O)OC(C)(C)C)C(=O)NN (stereo unspecified) was read as GSH fluor 12, RGS8-Gao 99, Avidin bead fluor 10, RGS4-Gao reg 99, RGS16-Gao 102 and RGS7-Gao reg 108.
